Test results taken from PubChem BioAssay AID493073 (Broad Institute, 2011).
Hit rate of the full screen: of about 1,200 compounds, about 810 (68%) were called active. No rule for the calls is given here. The set was probably picked from earlier hits. The list is a sample of the results. Results with a measured potency or affinity are listed apart.

Assay: reducers of TRPM1 reporter luminescence, concentration series – cell-based, SK-MEL-5, cherry-picked, set 3, MITF inhibitor project, dose response (AID 493073)
Conditions: SK-MEL-5 TRPM1 promoter luciferase, 24 h; series mostly up to 35 µM
For `COCCNC(=O)c1cc2sc3ccccc3c2s1`, the outcome was “inactive”.
For `FC(F)(F)Oc1ccc(-c2cn3cccnc3n2)cc1`, the outcome was “inactive”.
With `O=C(CNC(=O)c1ccc(Br)cc1)c1ccccc1` the outcome was “inactive”.
For `Clc1ccccc1CSc1nnc(-c2ccncc2)o1`, the outcome was “inactive”.
In the case of `Cc1ccc2nc(NC(=O)c3ccc(Br)o3)sc2c1`, the outcome is reported as “inactive”.
In the case of `O=C(Nc1nc2ccccc2s1)Nc1ccc(F)cc1F`, the outcome is reported as “inactive”.
For `Cc1ccc(C(=O)Nc2nc3ccc(Cl)cc3s2)o1`, the outcome was “inactive”.
In the case of `COC(=O)c1ccc(COc2ccc(C)cc2[N+](=O)[O-])o1`, the outcome is reported as “inactive”.
With `COc1ccc2oc3ccc(OC)cc3c(=O)c2c1` the outcome was “inactive”.
With `Cc1cc(NC(=O)c2ccc(Cl)cc2Cl)no1` the outcome was “inactive”.
For `O=C(Nc1cccnc1Cl)c1cc(-c2ccco2)on1`, the outcome was “inactive”.
In the case of `CC1CCN(c2ccc(NC(=O)c3cccnc3)cc2)CC1`, the outcome is reported as “inactive”.
For `NNC(=O)Cn1c(SCc2ccccc2)nc2ccccc21`, the outcome was “inactive”.
With `COC(=O)c1ccc(COc2ccc3c(c2)CCC3)o1` the outcome was “inactive”.
For `O=C(Nc1nc2ccsc2c(=O)s1)C1CCC1`, the outcome was “inactive”.
With `O=C(O)C1CCN(C(=O)OCc2ccccc2)CC1` the outcome was “inactive”.
With `Cc1ccc(-c2nc(-c3ccncc3)no2)cc1C` the outcome was “inactive”.
For `CCOc1ccccc1-c1nc(-c2ccc(C)nc2OC)no1`, the outcome was “inactive”.
With `Fc1ccccc1-c1nc(-c2ccncc2)no1` the outcome was “inactive”.
In the case of `Clc1ccc(-c2nc(-c3ccncc3)no2)c(Cl)c1`, the outcome is reported as “inactive”.
With `Cc1ccc(SCCC(=O)N2CCC(C)CC2)cc1` the outcome was “inactive”.
In the case of `O=C(Nc1ccc(Cl)cc1)C1C2CCCCC21` (stereo not drawn), the outcome is reported as “inactive”.
With `N/C(=N\OC(=O)c1ccncc1)c1cccc([N+](=O)[O-])c1` the outcome was “inactive”.
With `N/C(=N\OC(=O)c1ccccc1Cl)c1cccc([N+](=O)[O-])c1` the outcome was “inactive”.
For `CCn1c(=O)c(C(=O)NCc2ccccc2Cl)c(O)c2ccccc21`, the outcome was “inactive”.
With `Cc1ccc(SCc2cn3cc(Cl)ccc3n2)cc1` the outcome was “inactive”.
In the case of `N/C(=N\OC(=O)c1cccc(F)c1)c1cccc([N+](=O)[O-])c1`, the outcome is reported as “inactive”.
For `Cc1ccccc1OCc1nc2c3cnn(C)c3ncn2n1`, the outcome was “inactive”.
For `Cc1ccc(OCCNCc2ccccc2)c(C)c1`, the outcome was “inactive”.
In the case of `CC(C)(C)c1ccc(OCCn2ccccc2=O)cc1`, the outcome is reported as “inactive”.
With `COc1ccc(NC(=O)c2cc(-c3ccccc3Cl)on2)cc1` the outcome was “inactive”.
For `O=C1c2ccccc2C(=O)N1CCOc1ccccc1`, the outcome was “inactive”.
For `CC(C)c1nnc(NC(=O)CCC2CCCCC2)s1`, the outcome was “inactive”.
In the case of `CC(C)(C)C1CCC(OC(=O)CN2CCCCC2)CC1` (stereo not drawn), the outcome is reported as “inactive”.
With `COc1ccc(C2C(C#N)=C(N)Oc3c2oc(CO)cc3=O)cc1` (stereo not drawn) the outcome was “inactive”.
With `O=C(Nc1ccc2ncccc2c1)c1ccccc1Br` the outcome was “inactive”.
In the case of `CC(=O)c1ccc(N/C=C/C(=O)c2ccc(Br)cc2)cc1`, the outcome is reported as “inactive”.
For `Oc1ccccc1/C=N/Nc1cccc2cccnc12`, the outcome was “inactive”.
With `Cc1ccc2nc(Cc3ccc(N)cc3)oc2c1` the outcome was “inactive”.
With `CCOc1ccccc1NC(=O)C1C2CCC(O2)C1C(=O)O` (stereo not drawn) the outcome was “inactive”.
In the case of `COc1ccc(-c2cc(-c3ccc(OC)c(OC)c3)n[nH]2)c(O)c1`, the outcome is reported as “inactive”.
With `COc1ccc(C(=O)NCC(=O)c2ccccc2)cc1` the outcome was “inactive”.
In the case of `COc1ccc(C(=O)NCCSc2ccccc2C)cc1`, the outcome is reported as “inactive”.
In the case of `COc1cccc(CNc2nc3ccccc3n2C)c1O`, the outcome is reported as “inactive”.
With `Cc1cc(C(F)(F)F)c2c(N)c(C(=O)Nc3cc(C)on3)sc2n1` the outcome was “inactive”.
For `Cc1cc(C)c2c(N)c(C(=O)N/N=C/c3ccccc3)sc2n1`, the outcome was “inactive”.
In the case of `CCc1cc(C=NC2CCCCC2)c(O)s1`, the outcome is reported as “inactive”.
For `Cc1ccccc1NCc1nc2ccccc2n1C`, the outcome was “inactive”.
For `O=C(NCc1ccco1)c1ccc(COCC(F)(F)F)cc1`, the outcome was “inactive”.
In the case of `CN(C)c1ccc(/C=C/c2cccc[n+]2[O-])cc1`, the outcome is reported as “inactive”.
With `Cc1ccc(O)c(NC(=O)c2ccc3c(c2)C(=O)N(CC(C)C)C3=O)c1` the outcome was “inactive”.
For `Clc1nccnc1N/N=C/c1ccc(Br)cc1`, the outcome was “inactive”.
For `COc1cccc(/C=N/NC(=O)c2cccs2)c1`, the outcome was “inactive”.
In the case of `N/C(=N\OC(=O)Cc1cccs1)c1ccccc1`, the outcome is reported as “inactive”.
In the case of `COc1cccc(-c2ccc3c(N)c(C(=O)NC4CC4)sc3n2)c1`, the outcome is reported as “inactive”.
In the case of `O=C(NC1CCCCC1)c1cc2cc(Br)ccc2o1`, the outcome is reported as “inactive”.
With `O=C(NC1CCCCCC1)c1cc2ccccc2oc1=O` the outcome was “inactive”.
In the case of `N#C/C(C(=O)c1ccccc1)=C1/CCCCCN1`, the outcome is reported as “inactive”.
For `CCOc1ccc(N=C(C)C2=C(O)c3ccccc3C2=O)cc1`, the outcome was “inactive”.
With `Cn1c(COc2ccccc2Br)nc2ccccc21` the outcome was “inactive”.
For `NC(=O)c1c(NC(=O)c2cccnc2)sc2c1CCCCC2`, the outcome was “inactive”.
In the case of `CCOc1cc(/C=N/N=C(N)N)ccc1OCc1ccc(Cl)cc1`, the outcome is reported as “inactive”.
With `Cc1ccc(COc2ccc(C)nc2[N+](=O)[O-])cc1` the outcome was “inactive”.
With `O=C(Nc1ccc(Cl)cc1)N1CC=CCC1` the outcome was “inactive”.
In the case of `CC(C)(CO)NC(=O)c1ccc2nc(Cc3cccc(Cl)c3)oc2c1`, the outcome is reported as “inactive”.
For `Cc1ccc(C(=O)c2coc3ccc(O)c(Cl)c23)cc1`, the outcome was “inactive”.
With `OCc1ccc(N=Nc2ccccc2)cc1` the outcome was “inactive”.
For `Cc1ccc(OCCCCN2CCCCC2)c(Br)c1`, the outcome was “inactive”.
With `O=C(Cc1cccs1)NCc1ccc(Cl)cc1Cl` the outcome was “inactive”.
For `O=C(CCC(=O)c1ccc[nH]1)c1ccc(Cl)cc1`, the outcome was “inactive”.
In the case of `COc1nc(NC2CCCCC2)nc(NC(C)(C)C)n1`, the outcome is reported as “inactive”.
For `C#Cc1cccc(NC(=O)CSc2nnc(-c3ccc(C(F)(F)F)cn3)o2)c1`, the outcome was “inactive”.
For `Cn1c(COc2ccccc2)nc2ccccc21`, the outcome was “inactive”.
For `COc1ccc(NCc2nc3ccccc3n2C)cc1`, the outcome was “inactive”.
With `COc1cc(CN2CCC(C(=O)NCCC(C)C)CC2)ccc1OCc1ccccc1` the outcome was “inactive”.
With `COc1cccc(/C=C/C(=O)c2ccc3c(c2)OCCO3)c1OC` the outcome was “inactive”.
For `COc1ccc(C(=O)Nc2ccc3c(c2)OCCO3)cc1Br`, the outcome was “inactive”.
For `COc1ccc(N(CC(=O)NCC2CCCO2)S(=O)(=O)c2ccccc2)cc1OC` (stereo not drawn), the outcome was “inactive”.
For `CC(=O)Nc1cccc(-c2nnc(-c3ccccc3)o2)c1`, the outcome was “inactive”.
With `O=C(CN1CCCCC1)Nc1scc2c1c(=O)oc1ccccc12` the outcome was “inactive”.
With `CCN(CC)CCNC(=O)C1CCN(S(=O)(=O)c2c(C)noc2/C=C/c2ccccc2F)CC1` the outcome was “inactive”.
For `Cc1cc(/C(N)=N/OC(=O)Nc2ccc(Cl)cc2)no1`, the outcome was “inactive”.
In the case of `Cc1cccc(NC(=O)c2cnn(-c3ccccc3)c2C)c1C`, the outcome is reported as “inactive”.
In the case of `Cc1ccsc1C(=O)OCC(=O)Nc1sccc1C(N)=O`, the outcome is reported as “inactive”.
With `CCCCC(=O)N/C(N)=N/c1nc2ccccc2o1` the outcome was “inactive”.
For `Cc1ccc(-c2nc(C#N)c(NCc3ccco3)o2)cc1`, the outcome was “inactive”.
In the case of `O=C(NCC1CCCO1)c1cc(-c2ccc(Cl)cc2Cl)on1` (stereo not drawn), the outcome is reported as “inactive”.
For `Cc1cccc(-c2nc(C#N)c(NCc3ccco3)o2)c1`, the outcome was “inactive”.
In the case of `O=C(Nc1ccc2nn(-c3ccccc3)nc2c1)c1ccco1`, the outcome is reported as “inactive”.
With `CNc1oc(/C=C/c2cccc(OC)c2)nc1C#N` the outcome was “inactive”.
With `Cc1cc(Cl)ccc1NC(=O)c1ccc2c(c1)OCO2` the outcome was “inactive”.
In the case of `CC(C)C(=O)Nc1cccc(NC(=O)c2cc3ccccc3o2)c1`, the outcome is reported as “inactive”.
With `N=c1n(CC(=O)c2ccc([N+](=O)[O-])cc2)c2ccccc2n1Cc1ccc(Cl)cc1` the outcome was “inactive”.
In the case of `O=C1CN(c2ccccc2)C(=S)N1C(=O)c1ccc(Br)cc1`, the outcome is reported as “inactive”.
For `Cc1c(C=O)c2cc(OCc3ccccc3)ccc2n1C`, the outcome was “inactive”.
In the case of `CC1CCCC(C)N1CCCNC(=O)c1cc2c(s1)-c1ccccc1OC2` (stereo not drawn), the outcome is reported as “inactive”.
With `COc1ccccc1/C=C/C=N/NC(=O)c1cccs1` the outcome was “inactive”.
With `Cc1ccc(SCCSc2ncccn2)cc1` the outcome was “inactive”.
With `Nc1c(-c2ccccc2)cnc2c(-c3ccccc3)cnn12` the outcome was “inactive”.
In the case of `CC(C)(C)c1cc(NCCCn2ccnc2)n2ncc(-c3ccccc3)c2n1`, the outcome is reported as “inactive”.
For `c1cc(CSc2nnc(-c3ccc4c(c3)OCO4)o2)ccn1`, the outcome was “inactive”.
With `O=C(Nc1nc2ccccc2s1)c1ccccc1[N+](=O)[O-]` the outcome was “inactive”.
For `Cc1ccc(NC(=O)Nc2ccccc2)nc1`, the outcome was “inactive”.
For `COc1cc(SC)ccc1C(=O)NCCOc1ccccc1Cl`, the outcome was “inactive”.
With `Cc1cnn(C(=S)NCCc2ccccc2)c1` the outcome was “inactive”.
For `COc1ccc(C)c2sc(N(CCN(C)C)C(=O)/C=C/c3cccs3)nc12`, the outcome was “inactive”.
With `CN(C)CCCN(C(=O)CCc1ccccc1)c1nc2ccc(Br)cc2s1` the outcome was “inactive”.
For `O=C(CSC(=S)N1CCCCC1)c1c(F)cccc1F`, the outcome was “inactive”.
For `COc1ccc(CNC(=O)CN2C(=O)C3C4C=CC(C4)C3C2=O)cc1` (stereo not drawn), the outcome was “inactive”.
In the case of `COC(=O)c1c(C)[nH]c(/C=N/Nc2ccccc2)c1C`, the outcome is reported as “inactive”.
In the case of `COc1cc(CN2CCC(C(N)=O)CC2)ccc1OCc1ccccc1`, the outcome is reported as “inactive”.
With `O=C(Nc1cc2c(cc1Cl)OCCO2)c1ccco1` the outcome was “inactive”.
For `CCOC(=O)c1sc(-c2ccccc2)cc1N`, the outcome was “inactive”.
With `Cc1nn2c(N)c(-c3ccccc3)cnc2c1-c1ccccc1` the outcome was “inactive”.
With `CC(=O)Nc1cccc2c1Cc1ccccc1-2` the outcome was “inactive”.
In the case of `CN(C)CCNC(=O)COc1ccc(C23CC4CC(CC(C4)C2)C3)cc1`, the outcome is reported as “inactive”.
For `Cc1ccc(-n2ncc3c(SCC(N)=O)ncnc32)cc1C`, the outcome was “inactive”.
For `Cn1c(/C=C/c2ccc(Cl)cc2)nc2ccccc2c1=O`, the outcome was “inactive”.
With `Cc1ccc(OCC(=O)Nc2ccccc2F)cc1` the outcome was “inactive”.
For `Fc1cccc(Cl)c1CSc1nnc(-c2ccncc2)o1`, the outcome was “inactive”.
For `CSc1nc(N)n2nc(-c3ccc(Cl)cc3)cc2n1`, the outcome was “inactive”.
For `COc1ccc(NC(=O)Nc2ccc(F)c(F)c2)c(OC)c1`, the outcome was “inactive”.
For `O=[N+]([O-])c1ccccc1OCCOc1ccccc1[N+](=O)[O-]`, the outcome was “inactive”.
In the case of `O=C(c1cc2ccccc2oc1=O)N(Cc1ccccc1)C1CCS(=O)(=O)C1` (stereo not drawn), the outcome is reported as “inactive”.
For `O=C(CCCc1ccccc1)N1CCN(C2CCCCC2)CC1`, the outcome was “inactive”.
In the case of `N=C1C(c2nc3ccccc3[nH]2)=C(O)CN1C1CCCCC1`, the outcome is reported as “inactive”.
With `c1ccc(OCc2nc3ccccc3[nH]2)cc1` the outcome was “inactive”.
With `Cc1c(C(=O)N(CCO)Cc2ccccc2)oc2c(F)cccc12` the outcome was “inactive”.
